Measured values from PubChem BioAssay (Tox21).
Where “and” joins values, the source holds several entries; their conditions need not be identical. Identical values can stand only once. Records with an inconclusive call do not appear. Some compounds were tested as several samples or in several runs, with calls that do not always agree. Calls of active or inactive are those of the source. Unless noted, calls come from the whole dose curve; as a rule, active = well fitted curve in the direction sought with a large enough effect in the repeat runs; inconclusive = weak or mixed curves; inactive = no such curve, though single readings can be large; an effect the other way counts as inactive or inconclusive.

Tests used:
[1] = qHTS assay to identify small molecule agonists of the vitamin D receptor (VDR) signaling pathway - cell viability counter screen (AID 743224); note: % is set by controls: 0 for no effect and ±100 for the full control effect; nearly all actives have a fitted effect of over 50% in size
How it was run: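 Plated VDR-bla cells (4 h, 37C) received compound, incubated 16 h, then LiveBLAzer substrate 2 h RT; CellTiter-Glo added afterwards, luminescence read at 30 min.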

[2] = qHTS assay to identify small molecule antagonists of the vitamin D receptor (VDR) signaling pathway - cell viability counter screen (AID 743225); note: % is set by controls: 0 for no effect and ±100 for the full control effect; nearly all actives have a fitted effect of over 50% in size
How it was run: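 Parallel cytotoxicity test: VDR-UAS-bla HEK 293T, 3 nM (final) 1-alpha,25-dihydroxyvitamin D3 with test compound, 16 h, 37C. Endpoint is CellTiter-Glo luminescence in the same wells.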

[3] = qHTS assay to identify small molecule agonists of the NFkB signaling pathway - cell viability counter screen (AID 1159515; calls by dose curve; note: % is set by controls: 0 for no effect and ±100 for the full control effect; nearly all actives have a fitted effect of over 55% in size)
How it was run: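 Using the same wells as the NFkB reporter read, ME-180 NFkB-bla cells given compounds for 5 hr were assessed for viability via CellTiter-Glo, with luminescence taken after a 30 min room-temperature incubation.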

[4] = qHTS assay to identify small molecule agonists of the endoplasmic reticulum stress response signaling pathway (AID 1159516; active = well fitted activation curve with a large enough effect in the signal ratio in the repeat runs, not every such curve was filed as active; the % refers to the signal ratio; note: potency is the fitted concentration of half-maximal effect)
How it was run: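 An ESRE-bla HeLa cell assay: compounds were pin-transferred from DMSO onto overnight-plated cells and left 5 hr at 37 C. Substrate was then loaded for 2 hr at room temperature before reading fluorescence at 460 nm and 530 nm.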

[5] = qHTS assay to identify small molecule agonists of the endoplasmic reticulum stress response signaling pathway - cell viability counter screen (AID 1159517; calls by dose curve;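 note: HeLa cells carrying an ER stress response element beta-lactamase reporter; % is set by controls: 0 for no effect and ±100 for the full control effect; nearly all actives have a fitted effect of over 50% in size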)
How it was run: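 Counter-screen wells were identical to the reporter wells. Cells were plated at 1,500 per well and dosed for 5 hr, then read for luminescence 30 min after CellTiter-Glo addition.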

[6] = qHTS assay to identify small molecule antagonists of the retinoid-related orphan receptor gamma (ROR-gamma) signaling pathway - cell viability counter screen (AID 1159520); note: % is set by controls: 0 for no effect and ±100 for the full control effect; nearly all actives have a fitted effect of over 50% in size
How it was run: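 Tet-on ROR gamma CHO cells were given compounds for 2 hr, then doxycycline hyclate at 1 uM final, and incubated 16 hr at 37 C. Viability was measured as ATP content by CellTiter-Glo luminescence.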

[7] = qHTS assay to identify small molecule agonists of the AP-1 signaling pathway - cell viability counter screen (AID 1159525; calls by dose curve; note: nearly all actives have a fitted effect of over 55% in size)
How it was run: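 AP-1-bla ME-180 cells in Opti-MEM with 0.5% dialyzed FBS, compound exposure 5 h at 37 C in 15-point titration. Viability read in the same wells as ATP content by CellTiter-Glo luminescence, normalised to tetra-n-octylammonium bromide and DMSO controls.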

[8] = qHTS assay to identify small molecule agonists of the AP-1 signaling pathway (AID 1159526; calls by dose curve; note: % is set by controls: 0 for no effect and ±100 for the full control effect)
[9] = biological target: Retinoic acid receptor RXR-alpha (Homo sapiens) (UniProt P19793); assay: qHTS assay to identify small molecule agonists of the RXR signaling pathway (AID 1159527; calls by dose curve; note: nearly all actives have a fitted effect of over 35% in size; note: potency is the fitted concentration of half-maximal effect)
Chain of Retinoic acid receptor RXR-alpha (Homo sapiens) (P19793 whole entry, looked up): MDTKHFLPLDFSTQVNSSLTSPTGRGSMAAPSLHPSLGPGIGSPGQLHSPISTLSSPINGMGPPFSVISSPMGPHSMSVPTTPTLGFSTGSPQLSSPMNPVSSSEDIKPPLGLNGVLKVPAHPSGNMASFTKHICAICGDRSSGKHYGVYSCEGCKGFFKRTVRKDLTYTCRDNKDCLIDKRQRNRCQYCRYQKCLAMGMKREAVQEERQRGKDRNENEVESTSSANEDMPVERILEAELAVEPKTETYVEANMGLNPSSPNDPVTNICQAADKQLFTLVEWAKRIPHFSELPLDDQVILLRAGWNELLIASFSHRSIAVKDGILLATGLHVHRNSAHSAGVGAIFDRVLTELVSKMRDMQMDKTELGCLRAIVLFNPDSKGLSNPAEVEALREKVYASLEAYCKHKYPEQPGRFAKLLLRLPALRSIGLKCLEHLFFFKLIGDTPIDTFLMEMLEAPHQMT
How it was run: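 16 hr incubation of compound-treated RXR-alpha-UAS-bla HEK 293T cells (2% charcoal-stripped FBS, 37 C) preceded a 2 hr room-temperature LiveBLAzer FRET substrate step and blue/green fluorescence measurement.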

[10] = qHTS assay to identify small molecule agonists of the RXR signaling pathway - cell viability counter screen (AID 1159529)
How it was run: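 In this parallel viability measure, GeneBLAzer RXR-alpha HEK 293T cells (2% charcoal-stripped FBS) were given a 5 hr preincubation, treated with compounds 16 hr at 37 C, and read by CellTiter-Glo luminescence.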

[11] = qHTS assay to identify small molecule antagonists of the retinoic acid receptor (RAR) signaling pathway (AID 1159552)
How it was run: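 C3RL4 RARE-luc cells, overnight plating; retinol 1 uM final added right after compound; 6 hr 37 C; luciferase read at 30 min RT.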

[12] = qHTS assay to identify small molecule agonists of the retinoic acid receptor (RAR) signaling pathway (AID 1159553); details: C3RL4 RARE luciferase reporter, agonist, 6 h; note: potency is the fitted concentration of half-maximal effect
How it was run: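 Reporter readout comes from luciferase under RARE control in C3RL4 cells; compound exposure lasts 6 hr at 37 C in 5% CO2, and luminescence is recorded following a 30 min room-temperature incubation with reagent.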

[13] = qHTS assay to identify small molecule antagonists of the retinoid acid receptor (RAR) signaling pathway - cell viability counter screen (AID 1159551); note: % is set by controls: 0 for no effect and ±100 for the full control effect; nearly all actives have a fitted effect of over 35% in size
How it was run: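 Retinol-stimulated (1 uM final) C3RL4 cells, compound 6 h, 37 C; readout CellTiter-Glo luminescence (ATP) after 30 min RT incubation.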

[14] = biological target: Nuclear receptor ROR-gamma (Homo sapiens) (UniProt P51449); assay: qHTS assay to identify small molecule antagonists of the retinoid-related orphan receptor gamma (ROR-gamma) signaling pathway (AID 1159521)
How it was run: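 Decreased RORE-driven luciferase luminescence indicates antagonism. Tet-on RORγ CHO cells received compound, then 1 uM final doxycycline 2 h later; signal read after 16 h incubation.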

[15] = qHTS assay to identify small molecule antagonists of the estrogen related receptor (ERR) signaling pathway - cell viability counter screen (AID 1224818);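 note: viability measured after 17.5 h of compound exposure; % is set by controls: 0 for no effect and ±100 for the full control effect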
How it was run: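 After a 6 h pre-incubation, ERR cells were dosed by pin tool with compounds, positive/negative controls or DMSO alone. Following 17.5 h at 37 C and 30 min with CellTiter-Fluor, fluorescence was recorded.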

[16] = qHTS assay to identify small molecule agonists of the estrogen related receptor (ERR) signaling pathway (AID 1224820); note: % is set by controls: 0 for no effect and ±100 for the full control effect
How it was run: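 Quantitative HTS of the LOPAC library used NTP ERR reporter cells treated 18 h at 37 C. Signal is luminescence after One-Glo addition and a 30 min room-temperature incubation.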

[17] = system: estrogen-related receptor alpha (ERRalpha) with PGC-1alpha coactivator, human; assay: qHTS assay to identify small molecule antagonists of the estrogen related receptor signaling pathway with the pleiotropic PPARgamma coactivator (PGC) (AID 1224821; calls by dose curve)
How it was run: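 Quantitative HTS for antagonism: PGC/ERR cells received compounds after 6 h attachment and were incubated 18 h at 37 C, with luminescence (One-Glo) as the endpoint.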

[18] = qHTS assay to identify small molecule antagonists of the estrogen related receptor signaling pathway with the pleiotropic PPARgamma coactivator (PGC) cell viability counter screen (AID 1224822;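 note: viability read after 17.5 h compound exposure; % is set by controls: 0 for no effect and ±100 for the full control effect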)
How it was run: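 PGC/ERR cells were plated at 2,000 per well and allowed 6 h to settle before compound addition. Following 17.5 h at 37 C, CellTiter-Fluor reagent was added and fluorescence was read 30 min later.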

[19] = qHTS assay to identify small molecule antagonists of the estrogen related receptor (ERR) signaling pathway (AID 1224819)
How it was run: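 Luminescence readout (One-Glo, 30 min, RT) of ERR cell line after 18 h compound exposure at 37 C; cells seeded 2,000/well, pre-incubated 6 h, compounds pinned from DMSO stocks.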

[20] = activation: at 73.3 µM (top of the series) unless noted

O=C1C(N(CO)C(=O)NCO)N(CO)C(=O)N1CO (configuration not stated)
inactive: Potency [1] | Potency [2] | Potency [3] | Potency [4] | Potency [5] | Potency [6] | Potency [7] | outcome [8] | Potency [9] | Potency [10] | Potency [11] | Potency [12, 20]

Oc1ccc(Cc2ccccc2O)cc1
inactive: Potency [1] | Potency [3] | Potency [4] | Potency [5] | Potency [6] | Potency [7] | outcome [8] | Potency [9] | Potency [10] | Potency [13] | Potency [11] | Potency [12, 20]

COc1ccccc1[N+](=O)[O-]
inactive: Potency [1] | Potency [3] | Potency [4] | Potency [5] | Potency [6] | Potency [7] | outcome [8] | Potency [9] | Potency [13] | Potency [11] | Potency [12, 20]

CC(=O)c1nccs1
inactive: Potency [1] | Potency [3] | Potency [4] | Potency [5] | Potency [6] | Potency [7] | outcome [8] | Potency [9] | Potency [11] | Potency [12, 20]

CO[Si](CCCNCCN)(OC)OC
inactive: Potency [1] | Potency [2] | Potency [3] | Potency [4] | Potency [5] | Potency [6] | Potency [7] | outcome [8] | Potency [9] | Potency [10] | Potency [13] | Potency [11] | Potency [12, 20]

NCCNCCNCCN
inactive: Potency [1] | Potency [2] | Potency [3] | Potency [4] | Potency [5] | Potency [6] | Potency [7] | outcome [8] | Potency [9] | Potency [10] | Potency [13] | Potency [11] | Potency [12, 20]

Nc1nc(N)c2nc(-c3ccccc3)c(N)nc2n1
17.4 µM (active) and inactive: Potency [12, 20]
active: Potency [4] 49 µM and 21.3 µM | Potency [9] 19 µM
inactive: Potency [1] | Potency [2] | Potency [3] | Potency [5] | Potency [6] | Potency [14] | Potency [7] | Potency [11] | outcome [15] | outcome [16] | Potency [17] | Potency [18]

CC1(C)C(=O)N(Cl)C(=O)N1Cl
inactive: Potency [1] | Potency [2] | Potency [3] | Potency [4] | Potency [5] | Potency [6] | Potency [14] | Potency [7] | outcome [8] | Potency [9] | Potency [13]

O=c1n(CCCN2CCN(c3cccc(Cl)c3)CC2)nc2ccccn12
inactive: Potency [1] | Potency [2] | Potency [3] | Potency [5] | Potency [6] | Potency [14] | Potency [7] | outcome [8] | Potency [9] | Potency [10] | Potency [13] | Potency [11] | Potency [12, 20] | outcome [15] | Potency [19] | outcome [16] | Potency [18]

O=C(O)C1=NN(c2ccc(S(=O)(=O)O)cc2)C(=O)C1
inactive: Potency [1] | Potency [2] | Potency [3] | Potency [4] | Potency [5] | Potency [6] | Potency [7] | outcome [8] | Potency [9] | Potency [11] | Potency [12, 20]

OC1CCCCC1
inactive: Potency [1] | Potency [3] | Potency [4] | Potency [5] | Potency [6] | Potency [7] | outcome [8] | Potency [9] | Potency [10] | Potency [13] | Potency [11] | Potency [12, 20]

CCCCCCC(=O)O
inactive: Potency [1] | Potency [2] | Potency [3] | Potency [4] | Potency [5] | Potency [6] | Potency [7] | outcome [8] | Potency [9] | Potency [10] | Potency [13] | Potency [11] | Potency [12, 20]

CCCCC(CC)COC(=O)c1ccc(C(=O)OCC(CC)CCCC)cc1 (configuration not stated)
inactive: Potency [1] | Potency [2] | Potency [3] | Potency [4] | Potency [5] | Potency [6] | Potency [7] | outcome [8] | Potency [9] | Potency [10] | Potency [13] | Potency [11] | Potency [12, 20]

Cc1ccc(Cl)cc1
inactive: Potency [1] | Potency [2] | Potency [3] | Potency [4] | Potency [5] | Potency [6] | Potency [14] | Potency [7] | outcome [8] | Potency [9] | Potency [13]

CN1CCCC1=O
active: activation [12, 20] -0.377% [at 94.8 µM]
inactive: Potency [1] | Potency [2] | Potency [3] | Potency [4] | Potency [5] | Potency [6] | Potency [7] | outcome [8] | Potency [9] | Potency [10] | Potency [13] | Potency [11] | activation ([12]; at 73.3 µM (top of the series)) 0.131%

Brc1ccc(Oc2ccc(Br)cc2)cc1
inactive: Potency [1] | Potency [3] | Potency [4] | Potency [5] | Potency [6] | Potency [14] | Potency [7] | outcome [8] | Potency [10] | Potency [11] | Potency [12, 20]

O=[N+]([O-])c1cc(C(F)(F)F)ccc1Cl
inactive: Potency [1] | Potency [3] | Potency [4] | Potency [5] | Potency [6] | Potency [14] | Potency [7] | outcome [8] | Potency [9] | Potency [13]

CC1(C)[C@@H](O[C@H]2O[C@H](C(=O)O)[C@@H](O)[C@H](O)[C@H]2O[C@@H]2O[C@H](C(=O)O)[C@@H](O)[C@H](O)[C@H]2O)CC[C@]2(C)[C@H]3C(=O)C=C4[C@@H]5C[C@@](C)(C(=O)O)CC[C@]5(C)CC[C@@]4(C)[C@]3(C)CC[C@@H]12
inactive: Potency [1] | Potency [2] | Potency [3] | Potency [4] | Potency [5] | Potency [6] | Potency [7] | outcome [8] | Potency [9] | Potency [10] | Potency [12, 20]

NC(=O)NC(N)=O
inactive: Potency [1] | Potency [3] | Potency [4] | Potency [5] | Potency [6] | Potency [7] | outcome [8] | Potency [9] | Potency [10] | Potency [13] | Potency [11] | Potency [12, 20]

CS(=O)(=O)c1ccc(Cl)cc1
inactive: Potency [1] | Potency [2] | Potency [3] | Potency [4] | Potency [5] | Potency [6] | Potency [7] | outcome [8] | Potency [9] | Potency [10] | Potency [13] | Potency [11] | Potency [12, 20]

Cc1ccncc1
inactive: Potency [1] | Potency [2] | Potency [3] | Potency [4] | Potency [5] | Potency [6] | Potency [7] | outcome [8] | Potency [9] | Potency [13] | Potency [11] | Potency [12, 20]
